# Values joined by “and” are separate entries in the source; they are usually repeats but may differ in a detail not shown here. Identical values can stand only once. In all, about 420,000 compounds went through this assay and about 64,000 (15%) were called active. About 27% were inconclusive and are not listed. Calls come from the whole dose curve; as a rule, active = well fitted inhibition curve with a large enough effect; inconclusive = small, poorly fitted or top-dose-only effect; inactive = flat fitted curve, though single readings scatter. Not all results are given here. A call without a number means that no potency is given here.
# Assay: qHTS for Inhibitors of human tyrosyl-DNA phosphodiesterase 1 (TDP1): qHTS in cells in absence of CPT; note: nearly all actives have a fitted effect of over 55% in size
# Conditions: DT40 Tdp1-/- hTDP1 cells, no CPT, ATP luminescence, 48 h; activity change, negative = growth inhibition: at 46.2 µM (top of the series)
# How it was run: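 Camptothecin absent (DMSO only). Human TDP1-complemented DT40 knockout cells, 400 cells/well, 37 °C for minimum 48 hr; ATP measured via CellTiter-Glo, 30 min dark incubation, luminescence.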
# Potency is the fitted concentration of half-maximal effect.
row,SMILES,Potency
1,CC(C)CNS(=O)(=O)c1ccc(C(=O)Nc2ccc3c(c2)OCO3)cc1,inactive
2,COC(=O)c1ccc(COc2ccc(/C=N/NC(=O)C(=O)Nc3ccc(OC)cc3)cc2OC)o1,inactive
3,COc1cc(OC)cc(-c2c(C#Cc3ccsc3)c3cc(-c4ccc(SC)cc4)ccc3n2C)c1,inactive
4,FC(F)(F)c1ccc(-c2cccc3c2C2CC3CCN2Cc2ccccc2)cc1 (stereo not drawn),13 µM (active)
5,CC1CCN(C(=O)/C(=C\c2ccccc2)NC(=O)c2ccccc2)CC1,inactive
6,Cc1noc(C)c1S(=O)(=O)Nc1ccc(C(=O)O)cc1,inactive
7,O=C(O)C1=C/C(=C/C=[N+]2c3cc(O)c(O[C@H]4OC(CO)[C@@H](O)[C@@H](O)[C@@H]4O)cc3C[C@@H]2C(=O)[O-])C[C@H](C(=O)O)N1 (stereo partly drawn),inactive
8,CCC(C)NCCOCCOc1ccc(Br)cc1C (stereo not drawn),20.6 µM (active)
9,CNc1cc(-c2c(C)noc2C)ncn1,14.6 µM (active)
10,CCOc1cc(NC(=S)NCc2ccco2)c(OCC)cc1NC(=O)c1ccco1,inactive
11,CCC(=O)OCCNc1nc(-c2ccccc2)nc2ccccc12,inactive
12,O=S(=O)(c1ccc(-c2ccccc2)cc1)N1CCCC1,inactive
13,O=C1C(c2ccccn2)=[N+]([O-])c2ccccc21,inactive
14,CC(C)c1ccc(NC(=O)C2CCCN(S(=O)(=O)c3cccnc3)C2)cc1 (stereo not drawn),7.31 µM (active)
15,CC(C)N(C(=O)[C@H]1C[C@H](CC(=O)NC(C)(C)C)C(=O)N2CCc3c([nH]c4ccc(Cl)cc34)[C@]12C)C(C)C,6.51 µM (active)
16,N#Cc1ccc(C(=O)Nc2cccc3cccnc23)c(F)c1,inactive
17,Cc1cn(C2OC[C@@H](O)[C@@H]2CO)c(=O)[nH]c1=O (stereo partly drawn),inactive
18,O=c1c2ccccc2ncn1CCCCOc1ccccc1F,inactive
19,O=C(NCCN1CCOCC1)c1cc(-c2cccs2)nc2ccccc12,inactive
20,COc1ccc(-c2nc3ccccc3c(=O)n2CCc2ccc(O)cc2)cc1,9.2 µM (active)
21,Cc1cccc(Oc2c([N+](=O)[O-])c(=O)n(C)c3ccccc23)c1,inactive

row,SMILES,Potency
1,CSCCC(NC(=O)COc1ccccc1)C(=O)N1CCN(c2cccc(C(F)(F)F)c2)CC1 (stereo not drawn),13 µM (active)
2,COc1ccc(S(=O)(=O)NCCc2cc3ccc(C)c(C)c3[nH]c2=O)cc1,8.2 µM (active) and 23.1 µM (active)
3,COc1cc(NC(=O)C2=CC(c3ccc(C)cc3)=NS(=O)(=O)N2C)cc(OC)c1OC,inactive
4,CC[C@@H]1CCCCc2ccccc2[C@@H](C(=O)C[C@H](O)CC(C)=O)OC1=O,inactive
5,Clc1ccccc1CSc1nnc(-c2ccco2)c(-c2ccco2)n1,inactive
6,CCC1Nc2ncnc(N3CCN(c4ccccc4)CC3)c2N(Cc2ccc(Cl)cc2)C1=O (stereo not drawn),20.6 µM (active)
7,O=C1c2ccccc2C(=O)N1c1ccc(S(=O)(=O)N2CCOCC2)c2ccccc12,inactive
8,Cc1ccc(SC(CC(=O)c2ccc(C(C)(C)C)cc2)C(=O)O)cc1 (stereo not drawn),2.91 µM (active)
9,COCCNC(=O)c1snc2ccc(Cl)cc12,inactive
10,CCOC(=O)N1CCN(C(=O)c2cnc3n(c2=O)CCS3)CC1,inactive
11,CC(=O)NC1(c2cccc(F)c2)CCN(CC(=O)NC(C)C)CC1,inactive
12,CCCCOc1ccc(C(=O)NCC(=O)OCC(=O)N2CCN(S(=O)(=O)c3ccc(C)cc3C)CC2)cc1,inactive
13,Cc1ccc(F)cc1NC(=O)c1ccc2c(c1)OCO2,inactive
14,O=C(CSc1ncccn1)NC(=O)NCc1ccccc1,inactive
15,CCC(=O)N1c2ccccc2CC1C(=O)N1CCN(c2ccccc2)CC1 (stereo not drawn),inactive
16,O=S(=O)(NCc1ccccc1)c1ccc(S(=O)(=O)N2CCCC2)cc1,inactive
17,CCCc1nnc(NC(=O)c2cc(OC)cc(OC)c2)s1,inactive
18,Cc1ccc2oc(=O)c3cnn(CC(=O)NCc4ccccc4Cl)c3c2c1,inactive
19,COc1ccc(S(=O)(=O)NCCc2c[nH]c3ccccc23)cc1OC,inactive
20,COc1ccc(CCNC(=O)COc2cc(C)cc3oc(=O)c(C)c(C)c23)cc1OC,inactive
21,CC(C)(C)C1CCC(C(=O)NCC(c2cccs2)N2CCOCC2)CC1 (stereo not drawn),8.2 µM (active)

row,SMILES,Potency
1,CCCCOc1ccc(N(CC(=O)NC(C)C)C(=O)CCC(=O)Nc2ccccn2)cc1,inactive
2,CCOC(=O)Cc1csc(SCC(=O)Nc2ccc(C)cc2F)n1,14.6 µM (active)
3,Cc1ccc(S(=O)(=O)N2C[C@H]3C(=O)C[C@@H](c4cccc5ccccc45)N(S(=O)(=O)c4ccc(C)cc4)[C@H]3C[C@H]2c2ccc(Cl)cc2)cc1,inactive
4,CC(C)CNC(=O)C(=O)NCc1ccccc1,inactive
5,COc1ccc(Br)cc1/C=N/Nc1ccc(Cl)c(C(=O)O)c1,inactive
6,CCC(=O)Nc1nnc(S(=O)(=O)N(CC(C)C)c2ccccc2)s1,inactive
7,Cc1cc([N+](=O)[O-])c(NC2CCCCC2)c([N+](=O)[O-])c1,inactive
8,O=C(CNC(=O)OCc1ccccc1)Oc1cc2oc(=O)cc(-c3ccccc3)c2cc1Cl,8.2 µM (active)
9,CCCNC(=O)C1(C)CCN(C(=O)c2cc(F)ccc2C)C1 (stereo not drawn),inactive
10,CC(=O)OCc1cc(=O)n(C)c(=O)n1C,inactive
11,Cc1ccc(S(=O)(=O)C(C#N)c2nc3ccccc3nc2N2CCCC2)cc1C (stereo not drawn),inactive
12,COc1ccc(NC(=O)CN(C)C(=O)c2cc(C)oc2C)cc1,inactive
13,Cn1cccc1C(=O)OCC(=O)NCCc1ccccc1,inactive
14,CC(=O)OC[C@H]1O[C@@H](O[C@H]2[C@H](O)[C@@H](OC(=O)c3ccccc3C(=O)O)[C@H](O)O[C@@H]2COC(C)=O)[C@H](O)[C@@H](OC(=O)c2ccccc2C(=O)O)[C@@H]1O,inactive
15,CC1(C(=O)NS(=O)(=O)c2ccc(C#N)cc2)CCN1C(=O)CC1CCCC1 (stereo not drawn),inactive
16,COc1ccccc1N(CC(=O)NC1CCCC1)C(=O)C1(C)CC(=O)N=C2C=CC(C)=CN21 (stereo not drawn),inactive
17,Nc1cc(N2CCCCCC2)c2nonc2c1[N+](=O)[O-],inactive
18,Cc1nc2ccccc2c(-c2ccccc2)c1C(=O)c1ccccc1,inactive
19,O=C(O)CN(Cc1ccco1)S(=O)(=O)c1ccc(F)cc1,inactive
20,CCN(CCn1cccn1)C(=O)CC1C(=O)NCCN1Cc1cccc(OC)c1OC (stereo not drawn),inactive
21,COCc1c(C(=O)OCC(=O)Nc2ccc(OC(F)F)cc2)oc2ccccc12,inactive

# Source: PubChem BioAssay AID686978 (National Center for Advancing Translational Sciences (NCATS), 2013)
